Compound activity: PubChem BioAssay, National Center for Advancing Translational Sciences (NCATS)
Sfp inh = qHTS Assay for Inhibitors of Bacillus subtilis Sfp phosphopantetheinyl transferase (PPTase); 4'-phosphopantetheinyl transferase ffp (Bacillus subtilis), Q9F4F7; Biochemical Sfp PPTase activity, qHTS; Potency, µM, hits mostly inhibitors; 3.5% of 310,000 active;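 note: the enzyme is Sfp with the accession as filed and its product quenches rhodamine fluorescence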
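Buffer: 50 mM Hepes-Na pH 7.6, 10 mM MgCl2, 0.01% Nonidet P-40, 0.01% BSA. Enzyme 15 nM, pre-exposed to compound 15 min; substrates then added and fluorescence change tracked over 30 min.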
Lamin A splicing = qHTS Assay for Modulators of Lamin A Splicing; AID 1487, 2009; HeLa LMNA splicing GFP/RFP minigene ratio, 48 h; Potency, µM (doses to about 46.1 µM), most hits filed as inhibitors; 0.01% of 200,000 active; active = well fitted inhibition curve with a large enough effect in the signal ratio, with a control signal flat, not every such curve was filed as active; inconclusive = small, poorly fitted or top-dose-only effect, or effect the other way, or a change in a side signal; the % refers to the signal ratio
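Read-out is the ratio of GFP to DsRed2 object intensity, acquired by 488 nm laser-scanning cytometry on HeLa lamin A-EGFP minigene reporter cells. Compound incubation 48 hrs at 37 °C in Opti-MEM with 2% FBS; DMSO 0.5% final.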
ALDH1A1 inh = qHTS Assay for Inhibitors of Aldehyde Dehydrogenase 1 (ALDH1A1). Aldehyde dehydrogenase 1A1 (Homo sapiens), P00352. Purified ALDH1A1, NADH fluorescence, propionaldehyde substrate. Potency, µM (doses to about 75.3 µM), hits mostly inhibitors. 7.3% of 220,000 active. AID 1030, 2008; active = well fitted inhibition curve with a large enough effect, not every such curve was filed as active; inconclusive = small, poorly fitted or top-dose-only effect, or another doubt; inactive = no such curve, though single readings can be large or run the other way
G9a block = qHTS Assay for Inhibitors of Histone Lysine Methyltransferase G9a | G9a H3K9 monomethylation, AlphaScreen, 2 h | Potency, µM (doses to about 102 µM), hits mostly inhibitors | 8.8% of 350,000 active; note: nearly all actives have a fitted effect of over 75% in size
Target sequence (Q96KQ7 913-1193 limits assumed): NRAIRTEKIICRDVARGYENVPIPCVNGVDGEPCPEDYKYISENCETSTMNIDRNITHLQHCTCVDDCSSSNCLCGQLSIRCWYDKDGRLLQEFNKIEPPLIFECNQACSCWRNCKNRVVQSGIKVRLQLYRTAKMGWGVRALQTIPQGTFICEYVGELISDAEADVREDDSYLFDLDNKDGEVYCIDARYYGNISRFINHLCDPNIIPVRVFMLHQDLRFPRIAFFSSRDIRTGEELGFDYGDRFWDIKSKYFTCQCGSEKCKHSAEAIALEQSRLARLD
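Step 1: enzyme (final 20 nM) with compound, 15 min RT. Step 2: substrate peptide 500 nM and SAM 20 uM, 2 h RT. Step 3: anti-H3K9me1 antibody and AlphaScreen beads, 10 min, then plate read.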
miR-21 act = qHTS Assay for Modulators of miRNAs and/orActivators of miR-21 | HeLa miR-21 FLuc reporter, luciferase, 48 h | Potency, µM (highest dose often 38.3 µM), most hits filed as activators | 340,000 tested, under 10 active | AID 2288, 2010;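 note: miR-21 action dims this reporter so a rising signal means less miR-21 action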
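Compounds were titrated across several concentrations (up to approximately 40 uM) and incubated 48 hours with HeLa miR-21-FLuc reporter cells (miR-21 target sequence downstream of FLuc, endogenous miR-21). Readout was firefly luciferase luminescence after lytic detection reagent.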
KDM4E inh = qHTS Assay for Inhibitors of Human Jumonji Domain Containing 2E (JMJD2E) | JMJD2E catalytic domain, FDH-coupled NADH fluorescence (FDH is formaldehyde dehydrogenase) | Potency, µM (series often up to 57.1 µM), most hits filed as inhibitors | 1.6% of 230,000 active | AID 2147, 2009; active = well fitted inhibition curve with a large enough effect, not every such curve was filed as active; inconclusive = small, poorly fitted or top-dose-only effect, or another doubt; inactive = no such curve, though single readings can be large or run the other way; note: nearly all actives have a fitted effect of over 50% in size
Target sequence (B2RXH2 1-337 limits assumed): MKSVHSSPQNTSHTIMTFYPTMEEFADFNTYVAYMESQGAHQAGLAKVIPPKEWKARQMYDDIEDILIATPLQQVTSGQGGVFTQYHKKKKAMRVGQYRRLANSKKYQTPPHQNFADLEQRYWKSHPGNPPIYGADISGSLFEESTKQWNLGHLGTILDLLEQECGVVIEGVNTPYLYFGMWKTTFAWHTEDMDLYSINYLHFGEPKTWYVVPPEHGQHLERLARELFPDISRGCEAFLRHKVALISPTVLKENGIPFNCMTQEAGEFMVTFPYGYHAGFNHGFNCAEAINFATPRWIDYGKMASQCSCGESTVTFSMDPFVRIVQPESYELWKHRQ
Large screens that a line does not name were inactive. Shown are actives, neighbours in structure and some others; about 13% of the full set was active somewhere. Unless noted, calls come from the whole dose curve; as a rule, active = well fitted curve in the direction sought with a large enough effect; inconclusive = small, poorly fitted or top-dose-only effect, or another doubt; inactive = no such curve, though single readings can be large; an effect the other way counts as inactive or inconclusive.

CC(=O)CSc1nsc(SCC(C)=O)c1C#N	ALDH1A1 inh 28µM, G9a block 8.9µM
Nn1c(SCC(=O)NC2CCCCC2)nnc1C1CC1	ALDH1A1 inh 24µM, G9a block inconclusive
Brc1ccc(-c2cn3nc4c(nc3n2)CCCC4)cc1	Sfp inh inconclusive, ALDH1A1 inh inconclusive, G9a block inconclusive, KDM4E inh inconclusive
Cc1ccc(S(=O)(=O)NCc2ccccn2)cc1C	none (no result: Lamin A splicing, ALDH1A1 inh, KDM4E inh)
COc1cccc(Nc2ncccc2C(=O)NCc2ccccc2)c1	ALDH1A1 inh inconclusive, G9a block 8.91µM
O=C(O)c1cc2c(cc1NC(=O)c1ccccc1C(F)(F)F)OCCCO2	none (no result: Lamin A splicing, ALDH1A1 inh, KDM4E inh)
COC(=O)CC1C(=O)NCCN1C(=O)CSc1nnc(Nc2ccc(C)cc2)s1 (stereo not drawn)	G9a block 39.8µM
COC(=O)CN1C(=S)N(c2ccc(OC)cc2)C(=O)/C1=C/c1ccc(N2CCOCC2)cc1	Lamin A splicing inconclusive, ALDH1A1 inh inconclusive, G9a block 32µM
O=C(O)c1ccc(Nc2cc(Cl)c3nonc3c2[N+](=O)[O-])cc1	Sfp inh 35.5µM, G9a block 35.5µM
CCOc1ccc(N2C(=O)CC(N3CCN(c4ccc(F)cc4)CC3)C2=O)cc1 (stereo not drawn)	G9a block 44.7µM (no result: Lamin A splicing, ALDH1A1 inh, KDM4E inh)
CC1=CC(C)(C)Nc2ccc(OC(=O)CN3C(=O)c4ccccc4C3=O)cc21	Lamin A splicing inconclusive, ALDH1A1 inh inconclusive, G9a block 35.5µM, miR-21 act inconclusive
CN(C)Cc1ccccc1-c1cncnc1NCc1cccs1	none (no result: G9a block, miR-21 act)
CCOc1ccc(-c2nnc(SCC(=O)NCCC(C)C)nc2-c2ccc(OCC)c(OC)c2)cc1OC	G9a block inconclusive (no result: Sfp inh, ALDH1A1 inh, KDM4E inh)
COc1ccc(Nc2nc3ccc(OC)cc3s2)cc1	G9a block 39.8µM
CC1=C(C(=O)OCc2ccccc2)C(c2ccc(C(C)(C)C)cc2)NC(=O)N1CCCCCC(=O)O (stereo not drawn)	G9a block 44.7µM, KDM4E inh inconclusive
O=CN1CCN(C(=S)NC(=O)c2ccc(Cl)cc2)CC1	G9a block 45µM (no result: Lamin A splicing, ALDH1A1 inh, KDM4E inh)
Cc1ccc(S(=O)(=O)CCC(=O)Nc2nc(C(C)(C)C)cs2)cc1	none (no result: Lamin A splicing, ALDH1A1 inh, KDM4E inh)
CC1Cc2c([nH]c3ccccc23)C(=O)N1 (stereo not drawn)	none (no result: Lamin A splicing, ALDH1A1 inh, G9a block, KDM4E inh)
O=S(=O)(Nc1ccncc1)c1ccc(Cl)cc1	none
CC(=O)c1cccc(NC(=O)Nc2ccc(C(=O)N3CCCC3)cc2)c1	ALDH1A1 inh 14.1µM
Cc1occc1C(=O)Nc1ccc(S(=O)(=O)N2CCN(C)CC2)cc1	ALDH1A1 inh inconclusive, G9a block 56.2µM
CCOC(=O)/C=C/C(=O)Nc1ccc(S(=O)(=O)Nc2cc(C)on2)cc1	G9a block 50.1µM (no result: Lamin A splicing, ALDH1A1 inh, KDM4E inh)
Cc1cc(NS(=O)(=O)c2ccccc2)c(C)c(Cl)c1O	Lamin A splicing inconclusive, G9a block 28.2µM
CCCC(=O)N/C(N)=N/c1nc(C)c2cc(C)ccc2n1	none (no result: Lamin A splicing, ALDH1A1 inh)
CCOCCCn1c(=S)[nH]c2cc(C(=O)NC3CCCC(C)C3C)ccc2c1=O (stereo not drawn)	none (no result: Lamin A splicing, ALDH1A1 inh, KDM4E inh)
CC(C)(C)CC(C)(C)N1CNC(=S)NC1	ALDH1A1 inh inconclusive, G9a block 45µM (no result: Lamin A splicing)
CCC(=O)O[C@@H](OP(=O)(CCCCc1ccccc1)CC(=O)N1C[C@H](C2CCCCC2)C[C@H]1C(=O)O)C(C)C (stereo partly drawn)	none (no result: Lamin A splicing, ALDH1A1 inh, miR-21 act, KDM4E inh)
COCCOC(=O)c1c(C)n(C)c2ccc(OC(=O)c3c(OC)cccc3OC)cc12	Sfp inh 28µM, G9a block 8.9µM (no result: Lamin A splicing, ALDH1A1 inh, KDM4E inh)
CN1CCN(S(=O)(=O)c2ccc(NC(=O)c3ccccc3Cl)cc2)CC1	none (no result: Lamin A splicing, ALDH1A1 inh, G9a block, KDM4E inh)
